# Compounds with a hit are over-represented: about 7.3% of the library has one in this group of screens.
# IP6K1 inh: blocks human inositol hexakisphosphate kinase 1; AID 1645851; IP6K1 kinase, ADP-Glo luminescence, 2 h; active compounds read low; Q92551; hit rate 0.81% among 140,000; activity change, % (series mostly up to about 58 µM); in the data active means activity change below about -25%
#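 ADP-Glo luminescence measures ADP made by human IP6K1 during a 2 h RT reaction with ATP/IP6 (mix at 1.3 mM/130 uM); top library doses 57.5 and 19.1 uM final.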
# Luciferase inh: Photinus pyralis luciferase inhibition. hit rate 2.5% among 76,000. purified P. pyralis luciferase, luminescence, biochemical. Potency, µM (highest dose often 115 µM), usual class: inhibitors. P08659; further: potency means the concentration at half of the fitted maximal effect; nearly all actives have a fitted effect of over 65% in size
# Target sequence (P08659 whole entry, looked up): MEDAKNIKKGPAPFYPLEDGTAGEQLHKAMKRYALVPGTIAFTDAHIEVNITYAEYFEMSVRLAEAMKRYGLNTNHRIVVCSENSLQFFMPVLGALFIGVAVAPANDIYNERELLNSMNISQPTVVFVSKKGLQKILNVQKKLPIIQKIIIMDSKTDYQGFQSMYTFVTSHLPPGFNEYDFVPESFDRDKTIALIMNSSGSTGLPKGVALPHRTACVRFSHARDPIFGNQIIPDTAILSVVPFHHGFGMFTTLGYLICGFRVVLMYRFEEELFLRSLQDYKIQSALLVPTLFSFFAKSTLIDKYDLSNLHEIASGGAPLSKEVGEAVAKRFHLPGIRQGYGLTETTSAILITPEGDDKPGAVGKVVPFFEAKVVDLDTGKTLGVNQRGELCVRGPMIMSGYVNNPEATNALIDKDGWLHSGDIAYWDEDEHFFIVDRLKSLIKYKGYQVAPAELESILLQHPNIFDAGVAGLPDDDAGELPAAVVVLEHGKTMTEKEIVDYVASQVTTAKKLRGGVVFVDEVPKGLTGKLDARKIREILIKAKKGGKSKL
#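 Cell-free enzyme assay, 10nM P. pyralis luciferase, luciferin and ATP each at 10uM. Inhibition profiled over a 6-point titration, read as luminescence.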
# HEK cytotox: kills HEK 293 cells; HEK 293 viability, ATP luminescence (CellTiter-Glo), 48-72 h; Potency, µM (top dose mostly 115 µM), for the others: at the highest dose activity change, negative = cytotoxicity, usual class: inhibitors; hit rate 6.6% among 94,000; AID 1345083; further: potency means the concentration at half of the fitted maximal effect; nearly all actives have a fitted effect of over 60% in size
#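 HEK 293 cells at 250 cells/well were exposed to compounds by pintool transfer for 48 or 72 hr at 37 degree Celsius, 5% CO2. Viability was read as ATP-coupled luminescence with CellTiter-Glo after 10 min at room temperature.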
# SNCA expr inhib: SNCA gene expression inhibition | HEK-293 SNCA-luciferase knock-in, luminescence, 24 h | Potency, µM (top dose mostly 57.2 µM), without a hit: at the top dose activity change, negative = inhibition, most hits filed as inhibitors | hit rate 0.17% among 140,000;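 further: potency means the concentration at half of the fitted maximal effect; plate controls were DMSO cells for no effect and cell-free wells for full effect; nearly all actives have a fitted effect of over 45% in size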
# NIH3T3 tox: NIH 3T3 cell cytotoxicity | NIH 3T3 viability, CellTiter-Glo ATP luminescence, 48-72 h | AID 1345082 | Potency, µM (titrated, usually from 96.7 µM), without a hit: at the highest dose activity change, negative = cytotoxicity, actives largely listed as inhibitors | hit rate 4.3% among 94,000; further: potency means the concentration at half of the fitted maximal effect; nearly all actives have a fitted effect of over 55% in size
#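 Cytotoxicity was measured by CellTiter-Glo ATP luminescence after 48 or 72 h compound exposure at 37 °C. Mouse NIH 3T3 fibroblasts were seeded at 400 cells/well and dosed by 23 nL pin transfer.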
# HEK293 viab: counter-screen for SNCA expression inhibitors: cell viability; HEK-293-SNCA-luc viability, GF-AFC fluorescence, 24 h; Potency, µM (highest dose often 57.1 µM), for the others: at the top dose activity change, negative = cytotoxicity, most hits filed as cytotoxic; AID 1671193; hit rate 0.12% among 150,000;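 further: potency means the concentration at half of the fitted maximal effect; 0% = DMSO-treated cells and -100% = medium-only wells without cells; nearly all actives have a fitted effect of over 30% in size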
#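 Cytotoxicity counterscreen: after 24 h compound treatment of genome-edited SNCA-luciferase HEK-293 cells, live-cell protease substrate GF-AFC read by fluorescence after 30 min; activity scaled between DMSO (0%) and medium-only (-100%), curves Hill-fitted.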
# Numbers without * were called inactive; i = inactive; ? = inconclusive; / = no result shown; ! = repeats disagree; [ ] = dose if it differs, or a comment. Unless noted, the call rests on the fitted dose curve; in most records, active means well fitted curve in the direction sought with a large enough effect; inconclusive means small, poorly fitted or top-dose-only effect, or another doubt; inactive means no such curve, though single readings can be large; an effect the other way counts as inactive or inconclusive. Unless noted, on the % scale 0 is the no-effect control and ±100 the full control effect.
SMILES,IP6K1 inh,Luciferase inh,HEK cytotox,SNCA expr inhib,NIH3T3 tox,HEK293 viab
COCCn1ncc(N2CCCC(CC(=O)Nc3cccc(Cl)c3)C2)cc1=O (configuration not stated),18.9,i,-6.5%,0.6%,-17.5%,2.7%
O=C1NC(=NC2CCCC2)C2(CCN(CC3CCCCC3)C2)N1c1cc(F)cc(F)c1 (configuration not stated),6.7,/,35.5µM*,?,?,?
COc1ccc(C(=O)NC2CCN(c3cc(-c4ccc(Cl)cc4)[nH]n3)C2)c(OC)c1 (configuration not stated),0.0,i,44.7µM*,-19.2%,35.5µM*,?
O=C(CCCc1ccccc1)N1CCCC1c1nc(C2CCOCC2)no1 (configuration not stated),14.2,i,?,0.5%,-27.4%,-6.2%
CCOC(=O)[C@@H]1CN(C(=O)c2ccc(-c3cccs3)s2)[C@H]2c3cccc(F)c3O[C@@H]12,16.2,/,-30.4%,/,?,/
Oc1ccccc1CN1CCNc2cnc(-c3ccccc3)cc2C1,-22.2,i,63.1µM*,-14.9%[87.6 µM],?,-9.2%[87.6 µM]
Cc1nn(-c2ccccc2)c2c1C(C1CC1)N(C1CN(C(=O)c3ccncc3)C1)C2=O (configuration not stated),-2.4,/,3.6%,/,-1.2%,/
CCOC(=O)[C@H]1[C@@H](O)C(=O)N(C(C)C)C12CCN(C(=O)C1CCCC1)CC2,11.9,/,-14.3%,/,?,/
Cc1ccccc1[C@H]1C[C@@H](O)[C@@H](O)[C@@H]1NS(=O)(=O)c1ccc(C(F)(F)F)cc1,20.2,i,100µM*,0.7%[87.6 µM],-25.5%[174 µM],-6.3%[87.6 µM]
CC1CCN(c2ccc(CNC(=O)c3ccc4c(c3)C(O)CCCCCN4C)cc2)CC1 (configuration not stated),-3.8,i,?,-11.5%,39.8µM*,-9.3%
COCCCn1c(=O)c(C(=O)NCc2ccccc2Cl)nc2cccnc21,20.0,/,-24.0%,-3.4%,-30.1%,2.2%
O=C(NC1CCN(Cc2cccc(-c3ccc(F)c(F)c3)c2)CC1)c1ccc(Cl)cc1,17.7,/,1.7%,?,-21.2%,-12.5%
COCCC1(NS(C)(=O)=O)CCN(C(=O)c2ccc(C)nc2)CC1,2.5,i,i,11.9%,-1.0%,?
CC(C)(C#N)c1ccc(-c2cc(CO)ccn2)cc1,7.0,31.6µM*,?,7.4%,?,0.8%
CC(C)C(=O)N1CCCC(c2nn(C)c(=O)n2C(C)C)C1 (configuration not stated),5.2,i,14.1%,?,i,1.2%
CCN(CC)CCNC(=O)c1ccc2c(c1)n(Cc1cccc(F)c1)c(=O)c1ccnn12,1.0,i,31.6µM*,?,31.6µM*,-4.2%
CCOc1ccc(C2Cn3nnc(-c4nc(-c5ccccc5)no4)c3CO2)cc1 (configuration not stated),1.9,8.91µM*,-3.9%,80.1%,-1.6%,5.8%
C1=C(c2nc(-c3ccncc3)cc3c2ccn3Cc2cccnc2)CCOC1,-19.1,i,?,-10.5%[87.6 µM],22.4µM*,9.3%[87.6 µM]
CC(C)OCCCNC(=O)c1ccc(N2CC3CC(C2)[C@H]2CCCC(=O)N2C3)nc1 (some centres not stated),4.9,i,11.1%,25.7%,-2.6%,8.1%
Cc1ccc(NC(=O)N[C@H]2C[C@@H](c3nc(-c4ccc(F)cc4)no3)N(C)C2)cc1,-1.1,?,-25.5%[172 µM],17.4%[87.6 µM],?,2.4%[87.6 µM]
O=C1CCNc2ccccc2CN1C1CCCC1,5.0,/,-10.8%,/,?,/
O=C(c1ccoc1)N1CCC(c2noc(COc3ccc(F)cc3)n2)CC1,6.2,/,?,?,?,-1.6%
COC[C@@H]1CN(Cc2ccc3[nH]ccc3c2)C[C@H]1c1nc(C)no1,-10.8,i,i,-7.2%,i,0.6%
CCOc1cccc(-c2noc(-c3ncn4c3COC(c3ccc(OC)cc3)C4)n2)c1 (configuration not stated),3.1,i,22.4µM*,?,22.4µM*,-18.2%
COc1ccc2c(c1)nc1n2[C@@H](CNCc2ccc3c(c2)OCO3)COC1,-0.9,i,56.2µM*,0.7%[87.6 µM],?,-7.6%[87.6 µM]
SMILES,IP6K1 inh,Luciferase inh,HEK cytotox,SNCA expr inhib,NIH3T3 tox,HEK293 viab
Cc1ccc(-c2cccc(CN3CCCC(NC(=O)Cc4ccccc4)C3)c2)cc1Cl (configuration not stated),-13.8,/,i,-8.3%,-3.0%,4.6%
CC(Cc1cccnc1)Nc1cc(-c2ccccc2F)nc2ccnn12 (configuration not stated),-14.8,i,79.4µM*,-4.6%,?,-4.0%
COc1ccc(C(=O)Nc2ccc3n(c2=O)C[C@H]2C[C@@H]3CN(S(=O)(=O)c3ccc(OC)cc3)C2)cc1,-4.5,8.91µM*,?,19.9%,-21.3%,-17.7%
CC(=O)c1ccc(NC(=O)N2Cc3[nH]cnc3C[C@H]2c2nc(-c3ccccc3)no2)cc1,24.2,i,0.0%[172 µM],7.9%[87.6 µM],-5.5%[138 µM],4.9%[87.6 µM]
O=C(NC1CCOCC1)c1ccc2c(c1)OCCN(c1ccccc1)C2,-1.9,i,79.4µM*,-14.7%[87.6 µM],?,1.9%[87.6 µM]
O=C(N1CCCC1)N1C2CCC1CN(c1ccc(C(F)(F)F)cc1)C2,9.4,/,?,-13.2%,?,-0.1%
COCc1cc(C[C@@H]2C[C@H](NCC3CC3)C2(C)C)no1,-1.7,i,0.4%[230 µM],-5.4%[87.6 µM],-1.2%[174 µM],0.5%[87.6 µM]
CN1C[C@@H](NC(=O)Nc2ccccc2)C[C@H]1c1nc(-c2ccc(Cl)cc2)no1,-11.1,35.5µM*,?,59.7%[87.6 µM],?,-20.3%[87.6 µM]
C[S+](=O)([O-])CCn1ncc2cc(OCc3cccc(-c4cncnc4)c3)ccc21,-2.7,35.5µM*,?,27.0%[87.6 µM],?,-3.0%[87.6 µM]
COc1cccc(-c2cc(C(=O)NCc3ccccc3)[nH]n2)c1,-2.9,/,/,102.7%,/,-25.9%
Cc1c(Cl)cccc1NC(=O)C[C@H]1NC(=O)c2ccccc2NC1=O,2.9,i,44.7µM*,-11.1%,?,-5.4%

# Screens (PubChem BioAssay)
